Most compounds without a hit are left out; they make up all but 4.9% or so of the library.
HSF1 activator: increases HSF-1 driven luciferase reporter signal. 1.7% of 300,000 active. AID 504408. activation, % at 9 µM. NIH3T3-HGL HSF-1 luciferase reporter, MG132, 8 h; 100% = twice DMSO control signal;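 active = mean replicate activation of at least 50% with a set share of replicates each reaching 50%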;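 also: 0% = median of the neutral control wells and 100% = twice that signal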
MPTP block: blocks calcium-induced mitochondrial swelling; AID 602449; isolated mouse mitochondria, Ca2+ swelling absorbance, 30 min; inhibition, % at 10 µM; 1.4% of 360,000 active;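 active = inhibition of 50% or more, scaled per plate between neutral and stimulator controls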;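 also: 0% = DMSO wells given calcium and 100% = 1 mM EGTA wells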
Platelet DG rel: platelet dense granule release activity. AID 1663. 0.22% of 300,000 active. human platelet-rich plasma, SFLLRN dense granule ATP release, luminescence. inhibition, %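 (compounds screened at 7.5 µM in platelet-rich plasma)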;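 active = mean replicate score, as percent of positive control, at or above 50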
HSP90 inh: HSP90 refolding inhibition in rabbit reticulocyte lysate; luciferase refolding luminescence, 3 h; inhibition, % at 5.6 µM; 0.91% of 290,000 active; AID 1789;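 active = inhibition above the screen-wide mean plus 3 SD, computed separately per campaign, cut at about 16% in these data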;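 also: 0% = DMSO wells and 100% = 60 µM geldanamycin wells; inhibitors lower the luminescence because luciferase stays unfolded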
HSF1 inhib: HSF1 inhibition; AID 2098; activity change, negative = inhibition, % at 7.5 µM (by protocol); NIH3T3-HGL HSE-luciferase, MG132-induced, luminescence 8 h; stronger effect = lower value; 0.77% of 300,000 active;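 active = more than half of replicate wells show activity change below -50%, luminescence cut by over half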;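 also: luciferase reports HSF-1 transcriptional activity via heat shock element; 0% = median of DMSO wells and -100% = zero luminescence signal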
dFosB act: enhances mouse delta FosB homodimer DNA binding. P13346. purified delta FosB, TAMRA-CDK5 oligo fluorescence polarization; percent of positive-control signal above neutral wells. activation, % at 25 µM. 0.99% of 340,000 active;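 active = mean activation above about 17%, with every replicate also reaching it, limit read from the data, passing the limit was not always enough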
Target sequence (P13346 whole entry, looked up): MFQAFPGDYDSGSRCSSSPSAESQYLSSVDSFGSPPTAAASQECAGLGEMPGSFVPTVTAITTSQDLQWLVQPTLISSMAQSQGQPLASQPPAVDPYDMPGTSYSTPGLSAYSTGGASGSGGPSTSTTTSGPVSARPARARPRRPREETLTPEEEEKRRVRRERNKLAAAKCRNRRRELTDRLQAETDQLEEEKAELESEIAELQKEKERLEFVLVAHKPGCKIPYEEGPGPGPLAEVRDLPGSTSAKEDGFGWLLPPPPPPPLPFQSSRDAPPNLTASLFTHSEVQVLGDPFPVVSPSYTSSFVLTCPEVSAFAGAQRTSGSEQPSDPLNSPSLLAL
* marks the source's active call; other numbers are inactive results; u = inconclusive; x = not tested or not shown.

SMILES	HSF1 activator	MPTP block	Platelet DG rel	HSP90 inh	HSF1 inhib	dFosB act
C=CCOc1ccccc1CN(C(=O)CCl)c1ccc2c(c1)OCO2	-93	0	2	8	-93*	-10
COc1ccc(NC(=O)CCN2C(=O)NC3(CCCC3)C2=O)cc1Cl	x	-1	x	x	x	-5
Cc1ccc(C(=O)Nc2c(-c3ccc(Cl)cc3)[nH][nH]c2=O)cc1	x	-1	x	x	x	x
N#Cc1ccc(CSc2nc(N)cc(N)n2)cc1	74*	-1	-7	-2	35	8
C=CCn1c(O)c(N=NC(=S)Nc2ccc(OC)c(Cl)c2)c2ccccc21	55*	0	-1	-3	7	-1
COc1ccc(C(=O)CSc2nc(=O)n3ccc(C)cc3n2)cc1	x	0	x	x	x	x
COc1ccc(S(=O)(=O)N2CCCC(N(C)CCc3ccccc3)C2)cc1OC (stereo not given)	2	4	10	-1	3	-14
S=C(NCCSCc1ccc(Cl)c(Cl)c1)Nc1ccccc1	101*	39	1	4	59	-9
CC(=O)Nc1cc2c(c(Cl)c1Cl)-c1ccccc1C2=O	x	1	x	x	x	-13
CCC(=O)Nc1cccc(NC(=O)c2ccccc2Br)c1	0	0	42	1	1	-5
CC(=O)OCC1OC(OC2C[C@]3(C)C(CC(O)C4C([C@](C)(CCC=C(C)C)OC5OC(CO)C(O)C(O)C5O)CC[C@]43C)[C@@]3(C)CCC(O)C(C)(C)C23)C(O[C@@H]2OC(C)C(O)C(O)C2O)C(O)C1O (stereo not given in full)	x	0	x	x	x	1
COc1ccc(N2CCc3c(C)nc4c(OC)cccc4c32)cc1	-20	18	-14	0	-7	u
C=CCn1c(-c2cccc3ccccc23)n[nH]c1=S	-79	2	1	4	-73*	-4
O=C(Nc1cccc(NC(=O)c2ccccc2Cl)c1)c1ccc([N+](=O)[O-])o1	97*	-1	3	1	55	-3
COC(=O)c1cccc(Oc2cccc(Cl)n2)c1	23	-3	0	3	4	5
CCOc1cc(CNCC2CCCN2CC)cc(Cl)c1OC (stereo not given)	-81	-2	3	1	-74*	2
COC(=O)c1ccc(CN(C)S(=O)(=O)c2cccs2)cc1	45	-2	16	-1	2	-5
COc1cc(C2C(C(=O)c3cc4ccccc4o3)=C(O)C(=O)N2c2cc(C)on2)cc(OC)c1OC (stereo not given)	57*	-2	0	-2	25	-14
CN(C(=O)CSc1cc(Cl)ccc1Cl)C1CCS(=O)(=O)C1 (stereo not given)	x	0	x	x	x	-5
OCC1(Cc2ccc(Cl)cc2)CCN(Cc2ccccc2F)CC1	-1	1	6	6	2	-6
O=C(NCc1ccc(F)c(F)c1)c1ccc(-c2ccc(F)c(F)c2)c2ccoc12	x	0	x	x	x	x
O=C(Nc1ccccc1F)c1ccc([N+](=O)[O-])s1	101*	-1	1	0	68	-5
Cc1ccc(C(c2nnnn2C2CCCC2)N2CCc3ccccc32)cc1 (stereo not given)	59*	3	-4	-1	16	-3
Cc1ccc(NC(=O)c2ccc(Cn3cc(Br)cn3)o2)cc1	226*	1	-2	6	160	-14
O=C(CSCc1ccc(Br)cc1)N1CCCC1	57*	0	-1	-4	15	-7
SMILES	HSF1 activator	MPTP block	Platelet DG rel	HSP90 inh	HSF1 inhib	dFosB act
COc1ccc(NC(=O)Nc2ccccc2)cc1S(=O)(=O)N1CCCCC1	7	-1	-2	1	9	-9
O=[N+]([O-])c1ccc(-c2cnc(SCc3ccccc3Cl)[nH]2)cc1	56*	37	-26	-1	24	4
CCOC(=O)C(=CNc1ccc(Oc2cncc(Cl)c2)nc1)C(=O)OCC	-16	2	-6	-1	-6	-2
O=Cc1c(-c2ccc(Cl)cc2)oc2ccc(O)cc12	-57	4	6	x	-55*	x
CCOC(=O)C(CC)c1cc2n(c(=O)c1C#N)CCC21OCCO1 (stereo not given)	x	0	x	x	x	x
CC(C)N(Cc1cn[nH]c1-c1ccc(-c2ccccc2)cc1)Cc1nccn1C	59*	6	0	-2	29	-11
O=C(COc1ccc(Cl)cc1)N1CCCC1	-73	0	-1	-2	-71*	-4
O=C1CC(c2ccccc2Cl)CC(O)=C1C=Nc1ccccc1 (stereo not given)	152*	11	2	-1	119	-9
Cc1ccc(S(=O)(=O)NC2c3cccc4cccc(c34)C2Sc2nncn2C)cc1 (stereo not given)	67*	-1	-15	-1	19	-1
CN(C)c1ccc(/C=C/C(=O)c2ccccc2O)cc1	58*	1	8	6	24	3
CCN(CC)CCN(C(=O)CN1C(=O)c2ccccc2C1=O)c1nc2cc3c(cc2s1)OCO3	-5	0	-12	6	-1	7
CCn1cc(-c2cc(C(=O)O)c3ccccc3n2)cn1	4	0	16	0	-9	-14
COc1cc2c3nnc(-c4ccc(F)cc4)c-3cn(Cc3ccccc3)c2cc1OC	-3	3	29	0	-4	19*
COc1ccc(C(C(=O)NC2CCCCC2)N(C(=O)CCl)c2cccc(Cl)c2)cc1 (stereo not given)	-90	0	13	1	-90*	-2
CCn1cc(S(=O)(=O)Nc2ccc3c(c2)OCCO3)cn1	-83	-1	-3	16	-81*	1
O=C(C1CCCN(S(=O)(=O)c2ccc(Cl)cc2)C1)N(Cc1cccs1)C1CC1 (stereo not given)	-73	-2	3	0	-65*	-2
COc1ccccc1C(=O)NNC(=O)c1ccccc1[N+](=O)[O-]	8	2	5	4	-3	-1
O=C(Nc1ccccc1NC(=O)c1ccccc1Cl)c1ccccc1Cl	5	0	0	0	5	-6
CC(NC(=O)C(Cc1ccccc1)n1cccc1)c1ccccc1 (stereo not given)	7	4	12	8	6	-2
Cc1ccc(S(=O)(=O)CC(=O)Nc2ccc(S(=O)(=O)Nc3onc(C)c3C)cc2)cc1	-88	0	-5	0	-84*	-4
CC(=O)N/C(=N/c1nc(C)cc(C)n1)Nc1ccc(NC(C)=O)cc1	1	-1	x	-1	-1	-9
Cc1cc(F)ccc1C(O)c1ncc(-c2ccc3ccccc3c2)[nH]1 (stereo not given)	x	4	x	x	x	x
COc1ccc(-n2nc3c(N4CCC(C(=O)NCCc5ccccc5C)CC4)nnc(C)c3c2C)cc1	-17	0	2	3	0	-1
CCOC(=O)c1sc(NC(=O)CSc2ncn[nH]2)c(C#N)c1C	22	8	-1	0	3	-33

Screening data (PubChem)
